Calls of active or inactive are those of the source.
Columns and labels:
[1] = tested on: PRMT1 (protein arginine N-methyltransferase 1); test: PRMT1 binders on small-molecule microarrays, primary screen, biochemical, small-molecule microarray, 635 nm fluorescence (AID 1088); settings: small-molecule microarray binding, higher = more signal;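 further: binding of Prmt1 protein to compounds spotted on small-molecule microarray slides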
[2] = yeast growth modulation, basal conditions, primary screen, YJM789 clinical isolate, OD600, 24 h (AID 1089);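 further: growth of clinical yeast isolate S. cerevisiae YJM 789 seeded 1000 cells per well; test concentration not given here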; settings: S. cerevisiae YJM789 growth, higher = more signal, called active from +8 up or from −8 down
[3] = fission yeast growth modulation, primary screen, strain 972, OD600, 24 h, no modulator (AID 1090);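 further: basal condition with compound alone and no growth modifier present; test concentration not given here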; settings: S. pombe 972 growth, higher = more signal, called active from +8 up or from −8 down
[4] = S. cerevisiae growth modulation with rapamycin, primary screen, strain BY4716, OD600, 96 h (AID 1091); settings: higher = more signal, called active from +8 up or from −8 down; further: test concentration not given here
[5] = target: Torsin-1A-interacting protein 2 (Homo sapiens) (UniProt Q8NFQ8); test: LULL1 binders on small-molecule microarray, primary screen, cell lysate, human LULL1 lysate, 635/667 nm fluorescence (AID 1092); settings: hLULL1 lysate binding, 635 nm fluorescence, higher = more signal;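 further: probe is lysate of COS7 cells overexpressing human LULL1; score merges per-feature 667 nm fluorescence with signal-to-noise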
[6] = E. coli growth modulation, two-sided OD650, primary screen, E. coli filamentation project, strain DRC41, 24 h (AID 1093); settings: OD650, 24 h, higher = more signal, called active from +8 up or from −8 down;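 further: MC1000 strain lacking acrAB efflux and sulA so SOS filamentation is blocked; test concentration not given here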
[7] = small-molecule microarray binders of probe aLefty2, primary screen, biochemical, biotinylated probe, 635/667 nm fluorescence (AID 1094); settings: higher = more signal;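 further: score merges spot fluorescence near 667 nm with spot signal-to-noise ratio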
[8] = tested on: Noggin (protein binding on small-molecule microarray); test: Noggin binders on small-molecule microarray, primary screen, biochemical, 635/667 nm fluorescence (AID 1095); settings: 635 nm fluorescence, higher = more signal;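 further: score merges 667 nm feature fluorescence with signal to noise over triplicate slides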
[9] = target: Neurogenic locus notch homolog protein 3 (Homo sapiens) (UniProt Q9UM47); test: NOTCH3 binders on small-molecule microarray, primary screen, biochemical, 635/667 nm fluorescence (AID 1096); settings: NOTCH3 binding, 635 nm fluorescence, higher = more signal
[10] = small-molecule microarray binders of probe aEGFR, primary screen, biochemical, biotinylated probe, 635/667 nm fluorescence (AID 1097); settings: higher = more signal;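 further: probe is a biotinylated anti-EGFR antibody binding compounds printed on slides; score combines fluorescence near 667 nm and signal to noise of each spot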
[11] = tested on: Plasmodium falciparum Sir2 (PF13_0152, Sir2A); test: pfSir2 binders on small-molecule microarrays, primary screen, biochemical, small-molecule microarray, 635 nm fluorescence (AID 1098); settings: small-molecule microarray binding, fluorescence 635 nm; higher = more signal;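 further: score merges spot fluorescence intensity with its signal-to-noise ratio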
[12] = small-molecule microarray binders of probe aDKK1, primary screen, biochemical, biotinylated probe, 635/667 nm fluorescence (AID 1099); settings: higher = more signal;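 further: score merges 667nm spot fluorescence with signal to noise across triplicate slides; reference of the scale not given here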
[13] = small-molecule microarray binders of probe aCHRDL2, primary screen, biochemical, biotinylated probe, 635/667 nm fluorescence (AID 1100); settings: higher = more signal
[14] = splicing luciferase reporter signal modulators, primary screen, spliceosome inhibition project, cell-based, HEK293, splice +/- reporter (AID 1101); settings: luminescence, 24 h, higher = more signal, called active from +8 up or from −8 down;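 further: HEK293 cells carrying a splicing-competent luciferase reporter gene; test concentration not given here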
[15] = target: Fibroblast growth factor 10 (Homo sapiens) (UniProt O15520); test: FGF10 binders on small-molecule microarrays, primary screen, biochemical, small-molecule microarray, 635 nm fluorescence (AID 1102); settings: FGF10 binding, fluorescence 635 nm, higher = more signal
[16] = tested on: glycogen synthase kinase-3 (GSK3A per assay name; protocol says GSK3B); test: GSK3 binders on small-molecule microarrays, primary screen, biochemical, small-molecule microarray, 635 nm fluorescence, GSK3A (AID 1103); settings: small-molecule microarray binding, fluorescence 635 nm; higher = more signal; further: the record names both GSK3A and GSK3B
[17] = target: Epidermal growth factor receptor (Homo sapiens) (UniProt P00533); test: EGFR binders on small-molecule microarrays, primary screen, biochemical, small-molecule microarray, 635 nm fluorescence (AID 1104); settings: EGFR binding, higher = more signal;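 further: score merges 667 nm emission intensity with spot signal to noise over triplicate slides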
[18] = target: Follistatin-related protein 3 (Homo sapiens) (UniProt O95633); test: FSTL3 binders on small-molecule microarrays, primary screen, biochemical, small-molecule microarray, 635 nm fluorescence (AID 1105); settings: FSTL3 binding, higher = more signal;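 further: score merges emission near 667 nm and signal to noise per printed spot across three slides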
[19] = target: Dickkopf-related protein 1 (Homo sapiens) (UniProt O94907); test: DKK1 binders on small-molecule microarrays, primary screen, biochemical, small-molecule microarray, 635 nm fluorescence scan (AID 1106); settings: DKK1 binding, higher = more signal;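 further: score merges emission near 667 nm with signal to noise over three replicate slides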
[20] = tested on: Inhibin beta A chain (activin A); test: INHBA (activin A) binders on microarrays, primary screen, biochemical, small-molecule microarray, 635 nm fluorescence scan (AID 1107); settings: small-molecule microarray binding, higher = more signal;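 further: mouse activin A protein probed at 4.33 µg/mL on printed slides; score merges bound-protein fluorescence near 667 nm with spot signal-to-noise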

Chain of Torsin-1A-interacting protein 2 (Homo sapiens) (Q8NFQ8 whole entry, looked up): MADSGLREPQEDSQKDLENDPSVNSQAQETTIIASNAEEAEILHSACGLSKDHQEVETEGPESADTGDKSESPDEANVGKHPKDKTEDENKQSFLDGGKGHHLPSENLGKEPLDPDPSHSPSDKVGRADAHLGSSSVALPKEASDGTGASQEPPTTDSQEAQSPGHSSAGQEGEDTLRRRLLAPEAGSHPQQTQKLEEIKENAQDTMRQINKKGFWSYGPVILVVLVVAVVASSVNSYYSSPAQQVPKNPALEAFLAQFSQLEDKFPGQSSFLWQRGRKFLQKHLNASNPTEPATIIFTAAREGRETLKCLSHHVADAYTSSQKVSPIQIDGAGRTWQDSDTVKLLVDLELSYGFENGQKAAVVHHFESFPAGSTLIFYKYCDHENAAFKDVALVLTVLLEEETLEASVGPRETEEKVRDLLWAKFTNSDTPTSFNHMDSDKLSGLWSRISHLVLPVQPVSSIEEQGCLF
Chain of Epidermal growth factor receptor (Homo sapiens) (P00533 whole entry, looked up): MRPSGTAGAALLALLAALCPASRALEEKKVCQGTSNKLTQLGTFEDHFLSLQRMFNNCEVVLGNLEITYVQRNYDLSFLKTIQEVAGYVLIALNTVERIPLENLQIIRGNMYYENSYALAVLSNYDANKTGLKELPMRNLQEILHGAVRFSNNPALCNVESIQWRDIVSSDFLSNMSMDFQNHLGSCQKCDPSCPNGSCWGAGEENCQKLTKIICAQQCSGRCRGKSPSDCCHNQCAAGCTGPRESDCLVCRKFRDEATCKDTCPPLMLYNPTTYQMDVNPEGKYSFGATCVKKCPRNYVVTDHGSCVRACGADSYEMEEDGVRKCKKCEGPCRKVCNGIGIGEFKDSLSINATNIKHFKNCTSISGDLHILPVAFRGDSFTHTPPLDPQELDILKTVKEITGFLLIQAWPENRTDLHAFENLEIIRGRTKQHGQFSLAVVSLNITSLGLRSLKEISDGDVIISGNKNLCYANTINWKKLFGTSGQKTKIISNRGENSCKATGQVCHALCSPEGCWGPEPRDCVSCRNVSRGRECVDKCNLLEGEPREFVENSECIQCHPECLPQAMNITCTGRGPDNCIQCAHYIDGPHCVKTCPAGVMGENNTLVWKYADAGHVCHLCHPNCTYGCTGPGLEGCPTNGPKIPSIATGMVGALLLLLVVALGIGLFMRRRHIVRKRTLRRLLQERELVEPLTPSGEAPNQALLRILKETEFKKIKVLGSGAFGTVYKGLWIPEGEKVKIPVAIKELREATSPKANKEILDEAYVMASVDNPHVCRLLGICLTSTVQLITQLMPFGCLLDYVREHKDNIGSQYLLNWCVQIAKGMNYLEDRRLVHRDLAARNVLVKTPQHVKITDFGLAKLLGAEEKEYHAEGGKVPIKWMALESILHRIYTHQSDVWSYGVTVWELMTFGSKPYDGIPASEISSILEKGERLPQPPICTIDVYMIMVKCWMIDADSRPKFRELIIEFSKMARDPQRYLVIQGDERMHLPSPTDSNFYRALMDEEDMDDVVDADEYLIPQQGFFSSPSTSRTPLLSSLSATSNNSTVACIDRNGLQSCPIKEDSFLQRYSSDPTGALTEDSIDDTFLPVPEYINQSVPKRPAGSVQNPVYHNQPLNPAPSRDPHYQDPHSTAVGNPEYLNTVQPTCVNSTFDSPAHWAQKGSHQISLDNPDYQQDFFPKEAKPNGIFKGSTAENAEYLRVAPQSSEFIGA
Chain of Follistatin-related protein 3 (Homo sapiens) (O95633 whole entry, looked up): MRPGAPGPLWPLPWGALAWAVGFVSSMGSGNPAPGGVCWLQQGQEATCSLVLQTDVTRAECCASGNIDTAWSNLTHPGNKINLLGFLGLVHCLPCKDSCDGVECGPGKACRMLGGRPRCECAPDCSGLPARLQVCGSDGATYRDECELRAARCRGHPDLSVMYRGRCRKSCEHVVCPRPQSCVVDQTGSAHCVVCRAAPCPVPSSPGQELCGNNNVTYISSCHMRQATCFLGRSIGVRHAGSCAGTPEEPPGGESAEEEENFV
Chain of Fibroblast growth factor 10 (Homo sapiens) (O15520 whole entry, looked up): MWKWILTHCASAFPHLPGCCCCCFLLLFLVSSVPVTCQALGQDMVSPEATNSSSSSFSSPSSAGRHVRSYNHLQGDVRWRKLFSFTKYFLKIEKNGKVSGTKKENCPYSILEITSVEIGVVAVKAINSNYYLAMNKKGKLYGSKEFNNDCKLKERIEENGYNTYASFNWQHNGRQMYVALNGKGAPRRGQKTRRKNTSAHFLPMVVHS
Chain of Dickkopf-related protein 1 (Homo sapiens) (O94907 whole entry, looked up): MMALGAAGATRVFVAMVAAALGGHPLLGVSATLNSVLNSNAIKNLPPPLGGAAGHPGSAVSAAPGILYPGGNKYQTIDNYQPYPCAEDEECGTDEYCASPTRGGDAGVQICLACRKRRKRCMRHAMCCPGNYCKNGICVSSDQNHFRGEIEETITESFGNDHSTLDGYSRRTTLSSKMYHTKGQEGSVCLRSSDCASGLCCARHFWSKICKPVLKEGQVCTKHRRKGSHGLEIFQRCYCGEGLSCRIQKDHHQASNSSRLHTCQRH
Chain of Neurogenic locus notch homolog protein 3 (Homo sapiens) (Q9UM47 whole entry, looked up): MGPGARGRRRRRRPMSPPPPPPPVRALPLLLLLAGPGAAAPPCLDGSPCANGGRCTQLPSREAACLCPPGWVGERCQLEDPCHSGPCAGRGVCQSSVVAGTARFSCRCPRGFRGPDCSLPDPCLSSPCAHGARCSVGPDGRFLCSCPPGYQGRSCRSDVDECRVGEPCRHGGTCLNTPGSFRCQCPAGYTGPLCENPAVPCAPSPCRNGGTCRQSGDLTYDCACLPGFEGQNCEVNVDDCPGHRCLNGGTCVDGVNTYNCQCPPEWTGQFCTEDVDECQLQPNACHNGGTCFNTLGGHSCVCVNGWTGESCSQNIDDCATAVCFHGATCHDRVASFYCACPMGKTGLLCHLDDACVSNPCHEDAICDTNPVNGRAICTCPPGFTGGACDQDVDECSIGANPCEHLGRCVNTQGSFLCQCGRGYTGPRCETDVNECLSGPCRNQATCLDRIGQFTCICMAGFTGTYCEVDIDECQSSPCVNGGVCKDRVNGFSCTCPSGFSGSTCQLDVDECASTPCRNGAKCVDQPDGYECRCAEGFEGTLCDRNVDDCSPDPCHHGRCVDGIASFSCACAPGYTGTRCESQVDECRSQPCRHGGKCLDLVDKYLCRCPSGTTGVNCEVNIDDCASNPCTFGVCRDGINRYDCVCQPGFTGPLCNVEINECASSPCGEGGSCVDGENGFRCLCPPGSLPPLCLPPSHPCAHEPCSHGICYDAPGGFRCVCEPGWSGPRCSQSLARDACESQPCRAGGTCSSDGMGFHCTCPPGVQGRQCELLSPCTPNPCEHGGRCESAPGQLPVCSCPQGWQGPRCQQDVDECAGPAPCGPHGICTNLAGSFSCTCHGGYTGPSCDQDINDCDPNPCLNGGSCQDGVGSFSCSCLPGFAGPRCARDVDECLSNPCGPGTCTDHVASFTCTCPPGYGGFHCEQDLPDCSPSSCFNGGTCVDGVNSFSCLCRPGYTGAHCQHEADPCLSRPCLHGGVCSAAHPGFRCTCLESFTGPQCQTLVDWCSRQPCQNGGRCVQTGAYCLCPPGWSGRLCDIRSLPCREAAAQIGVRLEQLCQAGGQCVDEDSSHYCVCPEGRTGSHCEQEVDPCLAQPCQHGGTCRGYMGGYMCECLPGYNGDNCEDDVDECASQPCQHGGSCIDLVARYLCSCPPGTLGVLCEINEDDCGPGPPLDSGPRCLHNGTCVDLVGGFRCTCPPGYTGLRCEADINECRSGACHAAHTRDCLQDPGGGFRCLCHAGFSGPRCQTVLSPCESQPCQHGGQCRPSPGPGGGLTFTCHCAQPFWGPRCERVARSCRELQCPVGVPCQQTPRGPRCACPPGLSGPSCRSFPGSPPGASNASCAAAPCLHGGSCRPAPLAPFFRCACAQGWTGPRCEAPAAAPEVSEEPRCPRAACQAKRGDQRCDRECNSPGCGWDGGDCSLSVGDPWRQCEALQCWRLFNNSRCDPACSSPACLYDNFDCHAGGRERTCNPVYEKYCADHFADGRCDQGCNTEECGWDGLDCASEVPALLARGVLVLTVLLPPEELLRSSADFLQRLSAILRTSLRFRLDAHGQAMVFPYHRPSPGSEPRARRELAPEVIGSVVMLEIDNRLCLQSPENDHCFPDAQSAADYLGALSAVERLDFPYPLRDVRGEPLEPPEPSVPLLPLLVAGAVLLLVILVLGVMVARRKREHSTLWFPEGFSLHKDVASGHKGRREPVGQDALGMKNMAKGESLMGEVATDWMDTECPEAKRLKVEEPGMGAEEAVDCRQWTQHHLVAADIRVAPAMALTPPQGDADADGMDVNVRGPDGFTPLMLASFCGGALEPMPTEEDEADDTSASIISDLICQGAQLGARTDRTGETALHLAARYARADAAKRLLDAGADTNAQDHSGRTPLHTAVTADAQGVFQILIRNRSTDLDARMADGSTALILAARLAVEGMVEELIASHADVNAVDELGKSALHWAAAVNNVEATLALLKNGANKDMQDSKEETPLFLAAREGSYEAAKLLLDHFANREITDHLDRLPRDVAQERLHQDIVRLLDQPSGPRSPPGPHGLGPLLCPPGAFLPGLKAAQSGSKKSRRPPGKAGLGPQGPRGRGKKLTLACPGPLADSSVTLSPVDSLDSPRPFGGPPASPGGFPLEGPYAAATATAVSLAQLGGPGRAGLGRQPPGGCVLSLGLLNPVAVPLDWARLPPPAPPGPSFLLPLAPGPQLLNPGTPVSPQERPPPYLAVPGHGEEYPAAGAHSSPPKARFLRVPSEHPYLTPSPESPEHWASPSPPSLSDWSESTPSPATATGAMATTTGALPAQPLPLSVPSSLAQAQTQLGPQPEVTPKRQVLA

SMILES	composite z-score [1]	z-score [2]	z-score [3]	z-score [4]	composite z-score [5]	z-score [6]	composite z-score [7]	composite z-score [8]	composite z-score [9]	composite z-score [10]	composite z-score [11]	composite z-score [12]	composite z-score [13]	z-score [14]	composite z-score [15]	composite z-score [16]	composite z-score [17]	composite z-score [18]	composite z-score [19]	composite z-score [20]
O=C(NCc1ccccc1)[C@@H]1c2ccccc2C(=O)N(Cc2ccccc2C(F)(F)F)[C@H]1c1ccc(CO)cc1	1.45	0.397 (inactive)	0.234 (inactive)	-0.0066 (inactive)	1.83	0.479 (inactive)	-0.179	-0.483	-0.0406	-0.212	1.61	-0.299	0.752	-0.452 (inactive)	0.112	-0.076	-0.406	-0.45	-1.09	0.212
O=C1C2C=CC(C(O)c3ccc(Br)cc3)N(Nc3ccccc3F)C2C(=O)N1c1ccccc1 (stereo not given)	0.566	-1.16 (inactive)	-0.435 (inactive)	-1.26 (inactive)	2.97	0.569 (inactive)	-0.103	-0.231	0.626	-0.112	0.708	0.0952	0.703	-1.93 (inactive)	0.118	0.235	-0.309	0.0807	-0.325	0.404
Cn1cccc1C(O)C1C=CC2C(=O)NC(=O)C2N1Nc1ccc(Cl)cc1Cl (stereo not given)	1.04	-0.477 (inactive)	-1.81 (inactive)	-0.356 (inactive)	3.52	-2.82 (inactive)	0.673	0.405	1.05	0.0201	1.21	1.3	1.33	1.08 (inactive)	0.914	0.593	0.295	1.34	-0.43	0.657
O=C1OCCC/C=C\[C@H]2OC34C=CCN(CCN5CCOCC5)C(=O)[C@H]3N(CCCCCCO)C(=O)[C@@H]4C12 (stereo not given in full)	0.733	-1.84 (inactive)	-1.29 (inactive)	-0.529 (inactive)	2.39	1.33 (inactive)	-0.166	-0.0171	0.18	-0.0953	1.16	-0.0117	-0.0021	-1.4 (inactive)	-0.145	0.229	-0.684	-0.0634	-0.528	1.41
C=CCC(OC(C)=O)[C@@H]1[C@@H](N(Cc2cccc3ccccc23)C(=O)Cc2ccc(OC)cc2)c2cc(OCCCO)ccc2N1C(=O)c1ccc2ccccc2n1 (stereo not given in full)	0.892	-0.482 (inactive)	0.787 (inactive)	-1.24 (inactive)	1.2	-0.558 (inactive)	-0.109	0.201	0.222	-0.144	-0.316	-0.0805	0.144	-0.326 (inactive)	0.103	-0.135	0.124	0.484	-0.0462	1.33
C=C(C)[C@@H]1CC=C(C(O)C2C=CC3C(=O)N(c4ccccc4)C(=O)C3N2Nc2ccccc2F)CC1 (stereo not given in full)	1.57	1.59 (inactive)	1.09 (inactive)	3.06 (inactive)	3.64	-1.48 (inactive)	0.0865	0.443	1.01	0.11	1.15	0.671	0.972	0.869 (inactive)	1.08	1.3	0.662	1.42	-0.112	0.725
CN1C(=O)C2C=CC(C(O)c3cccc(O)c3)N(Nc3ccccc3)C2C1=O (stereo not given)	-0.0187	0.637 (inactive)	1.62 (inactive)	1.1 (inactive)	0.684	-0.509 (inactive)	0.0004	0.215	0.764	-0.0251	1.15	0.14	0.285	1.27 (inactive)	0.517	-0.236	-0.288	-0.0255	-0.208	0.866
CN1C(=O)C2C=CC(C(O)C#Cc3ccccc3)N(Nc3ccccc3)C2C1=O (stereo not given)	1.54	0.415 (inactive)	-1.18 (inactive)	1 (inactive)	3.4	-0.672 (inactive)	0.166	0.295	1.03	0.199	1.58	0.932	0.891	1.24 (inactive)	1.33	1.31	0.56	1.42	-0.184	0.926
COc1ccc(CCN2C(=O)[C@@]3(Cc4ccccc42)c2ccccc2C(=O)N(Cc2ccccc2OC)[C@H]3c2ccc(CO)cc2)cc1	0.177	-0.585 (inactive)	-1.23 (inactive)	-1.42 (inactive)	1.66	0.237 (inactive)	0.0877	-1.36	-0.642	-0.204	0.9	0.533	0.406	-0.942 (inactive)	-0.783	-0.49	-0.951	-1.14	-1.33	0.359

Reference: PubChem BioAssay
